Screening data deposited in PubChem by several laboratories.
CYP2C19 inh – human CYP2C19 inhibition | P33261 | CYP2C19 Supersomes, luciferin-H EGE luminescence, 30 min | inhibition, % at 5 µM | actives 21% (n = 96,000) | AID 778;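 active = CYP2C19 inhibition above a set limit at 5 µM in the primary screen, cut at about 50% in these data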
Target sequence (P33261 whole entry, looked up): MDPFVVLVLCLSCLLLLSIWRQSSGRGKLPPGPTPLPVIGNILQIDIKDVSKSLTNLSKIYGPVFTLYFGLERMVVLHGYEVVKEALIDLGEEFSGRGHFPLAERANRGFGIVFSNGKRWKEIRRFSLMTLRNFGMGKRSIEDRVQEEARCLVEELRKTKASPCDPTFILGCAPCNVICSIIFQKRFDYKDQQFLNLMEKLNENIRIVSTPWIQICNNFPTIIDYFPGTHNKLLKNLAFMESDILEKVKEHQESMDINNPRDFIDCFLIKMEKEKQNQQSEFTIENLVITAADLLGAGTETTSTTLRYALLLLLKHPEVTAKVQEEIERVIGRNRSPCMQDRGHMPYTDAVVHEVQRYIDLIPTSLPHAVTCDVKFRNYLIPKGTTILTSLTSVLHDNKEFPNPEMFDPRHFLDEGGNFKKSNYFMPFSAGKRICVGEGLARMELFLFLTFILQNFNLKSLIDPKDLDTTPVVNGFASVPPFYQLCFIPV
sEH inh – soluble epoxide hydrolase (human) inhibition; P34913; recombinant human sEH enzymatic activity assay; inhibition, % at 2 µM; actives 0.34% (n = 91,000); AID 707; in the data active = inhibition above about 80%
CYP2C9 act – CYP2C9 (human) activation; recombinant CYP2C9, luciferin-H conversion, luminescence; stronger effect = higher value; factor 1 = untreated enzyme, 0 = blocked; P11712; activation factor at 5 µM; actives 1.4% (n = 96,000);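 active = activation factor of 2 or more for CYP2C9 at a 5 µM dose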
CYP2C9 inh – inhibitors of human CYP2C9; inhibition, % at 5 µM; CYP2C9 Supersomes, luciferin-H conversion, luminescence; actives 20% (n = 96,000);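 active = blocking of liver enzyme CYP2C9 beyond about 50% at 5 µM, limit read from the data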
sEH activator – increases human soluble epoxide hydrolase activity | purified human sEH enzymatic activity, activator screen | P34913 | activation, % at 2 µM | actives 0.04% (n = 91,000); in the data active = activation above about 37%
CYP2C19 activ – cytochrome P450 2C19 (human) activation. P33261. recombinant CYP2C19, luciferin-H EGE luminescence; stronger effect = higher value; 0 = fully inhibited enzyme, 1 = untreated enzyme. activation factor at 5 µM. 96,000 tested, under 10 active. AID 1025;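 active = activation factor of at least 2 at 5 µM in the primary screen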
Numbers stand for hits; . = inactive; / = no result shown. In the library only some 27% were active in any assay of this set; here they are far more common.

SMILES | CYP2C19 inh | sEH inh | CYP2C9 act | CYP2C9 inh | sEH activator | CYP2C19 activ
O=C(O)CCC(=O)Nc1ccc(Cc2ccc(NC(=O)CCC(=O)O)cc2)cc1 | . | . | . | . | . | .
O=C(O)c1cc2ccccc2n1-c1ccccc1 | . | / | . | 53.9 | / | .
O=C(c1ccccc1)c1ccc2ccccc2n1 | 69.3 | . | . | . | . | .
COc1ccc(NC(=O)N[C@@H](CCSC)C(=O)O)cc1Cl | . | . | . | . | . | .
O=C(CSc1nc(-c2ccccc2)cc(=O)[nH]1)Nc1ccccn1 | . | . | . | . | . | .
Cn1c(=O)[nH]c(=O)c2c1nc(N1CCCCCC1)n2CCCSc1nc2ccccc2o1 | 66 | . | . | 83 | . | .
O=C(CCCOc1ccccc1)N1CCN(c2ccccc2)CC1 | 62.4 | . | . | 78.1 | . | .
CCOC(=O)C1=C(C)Nc2ncnn2C1c1c[nH]c2ccccc12 (centres undefined) | 82 | . | . | 59 | . | .
CCOCCCNC(=O)C(NC(=O)C1CCC(=O)N1)c1ccc(C)cc1 (centres undefined) | . | . | . | . | . | .
O=C(c1ccco1)N(CCCN1CCOCC1)c1nc(-c2ccc(F)cc2)cs1 | . | . | . | 67 | . | .
CCC(C)(C)n1nnnc1C(c1ccc(N(C)C)cc1)N1CCN(C2CCCCC2)CC1 (centres undefined) | . | . | . | . | . | .
Cc1ccnc(NC(=O)C23CC4CC(CC(C4)C2)C3)c1 | 94 | . | . | . | . | .
O=C(O)CSc1nnnn1-c1ccccc1 | . | . | . | . | . | .
Cc1cccc2c1N(C(=O)c1ccco1)C(C)(C)c1ssc(=S)c1-2 | . | . | . | . | . | .
O=C(Nc1cc(C(F)(F)F)ccc1N1CCOCC1)c1cccnc1 | . | . | . | . | . | .
Cc1ccc(C(Sc2ccccc2)C(Cn2cncn2)C(=O)c2ccccc2)cc1 (centres undefined) | 92 | . | . | 63 | . | .
CCOP(=O)(c1ccccc1)C1(C#N)CCCC1 (centres undefined) | . | / | . | . | / | .
CCOc1ccc(N(CC(=O)Nc2ccc(OC)cc2)S(=O)(=O)c2c(C)noc2C)cc1 | . | . | . | . | . | .
O=C(COC(=O)c1ccccc1S(=O)(=O)N1CCCCC1)NCC(F)(F)F | . | . | . | 70 | . | .
Cc1cc(C)cc(NC(=O)c2ccc(CNc3c(N4CCOCC4)c(=O)c3=O)cc2)c1 | . | / | . | . | / | .
O=C(Nc1ccccc1)N1CCN(c2cccc(C(F)(F)F)c2)CC1 | 58 | . | 2 | . | . | .
COc1ccc(OC)c(C2C(C(=O)c3cccs3)=C(O)C(=O)N2CCN(C)C)c1 (centres undefined) | . | / | . | . | / | .
Cc1cccc(Nc2nc(N)nc(CN3CCC(C)CC3)n2)c1C | / | . | / | / | . | /
c1ccc(-c2cc3n(c2)CCc2ccccc2-3)cc1 | / | . | / | / | . | /
CCn1c(SCC(=O)Nc2cc(C)ccc2C)nc2c(c1=O)SC(C)C2 (centres undefined) | . | / | . | 76 | / | .
SMILES | CYP2C19 inh | sEH inh | CYP2C9 act | CYP2C9 inh | sEH activator | CYP2C19 activ
Cc1cc(C)n(-c2nncn2/N=C/c2ccccc2F)n1 | . | . | . | . | . | .
Cn1c(=O)c2c(ncn2CC(=O)Nc2ccc(Cl)cc2Cl)n(C)c1=O | . | . | . | . | . | .
Clc1ccc(-c2nnsc2SCc2ccccc2)cc1 | . | . | . | . | . | .
CCC(CC)c1nnc(NC(=O)CN2C(=O)C3C4C=CC(C4)C3C2=O)s1 (centres undefined) | . | . | . | . | . | .
Cc1cc(Cl)c(S(=O)(=O)N2CCCC2)cc1OCC(=O)NC1CCCCC1 | 95 | . | . | 77 | . | .
Cn1cccc1-c1nc2ccc(NC(=O)c3ccccc3)cc2[nH]1 | 78 | . | . | 68 | . | .
CCC(C)(C(=O)NC1CCCC1)N(Cc1ccco1)C(=O)c1ccc2c(c1)OCO2 (centres undefined) | . | . | . | . | . | .
Cc1cc(C(=O)CSc2nnnn2-c2ccccc2)c(C)n1CCc1ccccc1 | 50 | . | . | . | . | .
c1ccc(CCCNc2ncccn2)cc1 | / | . | / | / | . | /
CCOC(=O)C1CCN(C(=O)COc2ccc(N(C)S(=O)(=O)c3cccs3)cc2)CC1 | 61.5 | . | . | 90.0 | . | .
CCn1c(SCC(=O)N(C(C)C)C(C)C)nnc1-c1cc2ccccc2cc1O | 65 | . | . | 57 | . | .
Cc1ccnn2cc3c(=O)n(C)c(=O)n(C)c3c12 | . | . | . | . | . | .
CCC(C)NS(=O)(=O)c1ccc(-c2csnn2)s1 (centres undefined) | 100 | . | . | . | . | .
O=C(Cc1ccc(Cl)cc1)NCC(=O)N1CCCC1 | . | . | . | . | . | .
COc1ccc(-c2noc(CCC(=O)NCc3cccnc3)n2)cc1OC | . | / | . | 54 | / | .
COc1ccc(CCNC(=O)N2c3ccccc3Sc3ccccc32)cc1 | / | . | / | / | . | /
Cc1nn(-c2ccc(Cl)cc2)c(N)c1C(O)(CSc1nccn1C)C(F)(F)F (centres undefined) | 75 | / | . | 87 | / | .
CCOc1ccc(C(=O)NCc2ccncc2)cc1 | . | . | . | . | . | .
O=C(COc1ccc(S(=O)(=O)N2CCCCC2)cc1)N1CCCCCC1 | . | . | . | . | . | .
CCS(=O)(=O)N1Cc2ccccc2CC1C(=O)NCC12CC3CC(CC(C3)C1)C2 (centres undefined) | 91.5 | . | . | 68.0 | . | .
CCOc1ccc(-c2noc(CCC(N)=O)n2)cc1OCC | . | / | . | . | / | .
Cc1noc(C)c1C(=O)Nc1ccc(F)cc1F | . | . | . | . | . | .
CCOC(=O)C1=CN(C)C=C(C(=O)OCC)C1c1ccsc1 | . | / | . | . | / | .
CC(C)c1ccc(NC(=O)CSc2nc3c(c(=O)[nH]2)CCC3)cc1 | . | / | . | 60 | / | .
CCSc1nc2ccccc2n1Cc1nc(N)nc(N(C)C)n1 | 90.4 | . | . | 65.9 | . | .
COc1ccccc1NC(=O)Cn1nnc(-c2ccccc2NC(=O)c2cc3ccccc3oc2=O)n1 | . | . | . | . | . | .
Cc1cccn2c(=O)c3cc(C(=O)NCCc4ccccc4)c(=N)n(CCCn4ccnc4)c3nc12 | 55 | . | . | 58 | . | .
CCc1ccc(NC(=O)CS(=O)CC(=O)NCC2OCCc3ccccc32)cc1 (centres undefined) | . | . | . | 74 | . | .
